Experimental data taken from ChEMBL document CHEMBL1961873, “Compounds: GSK PKIS; Assays: Nanosyn kinase panel” (2012).
“And” between values parts separate entries of the source, which are not always exact repeats. Equal entries are not always repeated.

How the values were obtained:
[1] = biological target: Serine/threonine-protein kinase PAK 6 (Homo sapiens) (UniProt Q9NQU5); conditions: at 1 µM;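 also: values are mean percent inhibition of PAK6 kinase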
[2] = tested on: Tyrosine-protein kinase ABL1 (Homo sapiens), P00519 [E255K]; conditions: at 0.1 µM
[3] = tested on: Tyrosine-protein kinase ABL1 (Homo sapiens), P00519 [E255K]; conditions: at 1 µM
[4] = tested on: Tyrosine-protein kinase ABL1 (Homo sapiens), P00519 [H396P]; conditions: at 0.1 µM
[5] = tested on: Tyrosine-protein kinase ABL1 (Homo sapiens), P00519 [H396P]; conditions: at 1 µM
[6] = tested on: Tyrosine-protein kinase ABL1 (Homo sapiens), P00519 [M351T]; conditions: at 0.1 µM
[7] = tested on: Tyrosine-protein kinase ABL1 (Homo sapiens), P00519 [M351T]; conditions: at 1 µM
[8] = tested on: Tyrosine-protein kinase ABL1 (Homo sapiens), P00519 [Q252H]; conditions: at 0.1 µM
[9] = tested on: Tyrosine-protein kinase ABL1 (Homo sapiens), P00519 [Q252H]; conditions: at 1 µM
[10] = tested on: Tyrosine-protein kinase ABL1 (Homo sapiens), P00519 [T315I]; conditions: at 0.1 µM
[11] = tested on: Tyrosine-protein kinase ABL1 (Homo sapiens), P00519 [T315I]; conditions: at 1 µM
[12] = tested on: Tyrosine-protein kinase ABL1 (Homo sapiens), P00519 [Y253F]; conditions: at 0.1 µM
[13] = tested on: Tyrosine-protein kinase ABL1 (Homo sapiens), P00519 [Y253F]; conditions: at 1 µM
[14] = biological target: Tyrosine-protein kinase ABL1 (Homo sapiens) (UniProt P00519); conditions: at 0.1 µM
[15] = biological target: Tyrosine-protein kinase ABL1 (Homo sapiens) (UniProt P00519); conditions: at 1 µM
[16] = biological target: ALK tyrosine kinase receptor (Homo sapiens) (UniProt Q9UM73); conditions: at 0.1 µM
Chain of ALK tyrosine kinase receptor (Homo sapiens) (Q9UM73 19-1620 limits assumed): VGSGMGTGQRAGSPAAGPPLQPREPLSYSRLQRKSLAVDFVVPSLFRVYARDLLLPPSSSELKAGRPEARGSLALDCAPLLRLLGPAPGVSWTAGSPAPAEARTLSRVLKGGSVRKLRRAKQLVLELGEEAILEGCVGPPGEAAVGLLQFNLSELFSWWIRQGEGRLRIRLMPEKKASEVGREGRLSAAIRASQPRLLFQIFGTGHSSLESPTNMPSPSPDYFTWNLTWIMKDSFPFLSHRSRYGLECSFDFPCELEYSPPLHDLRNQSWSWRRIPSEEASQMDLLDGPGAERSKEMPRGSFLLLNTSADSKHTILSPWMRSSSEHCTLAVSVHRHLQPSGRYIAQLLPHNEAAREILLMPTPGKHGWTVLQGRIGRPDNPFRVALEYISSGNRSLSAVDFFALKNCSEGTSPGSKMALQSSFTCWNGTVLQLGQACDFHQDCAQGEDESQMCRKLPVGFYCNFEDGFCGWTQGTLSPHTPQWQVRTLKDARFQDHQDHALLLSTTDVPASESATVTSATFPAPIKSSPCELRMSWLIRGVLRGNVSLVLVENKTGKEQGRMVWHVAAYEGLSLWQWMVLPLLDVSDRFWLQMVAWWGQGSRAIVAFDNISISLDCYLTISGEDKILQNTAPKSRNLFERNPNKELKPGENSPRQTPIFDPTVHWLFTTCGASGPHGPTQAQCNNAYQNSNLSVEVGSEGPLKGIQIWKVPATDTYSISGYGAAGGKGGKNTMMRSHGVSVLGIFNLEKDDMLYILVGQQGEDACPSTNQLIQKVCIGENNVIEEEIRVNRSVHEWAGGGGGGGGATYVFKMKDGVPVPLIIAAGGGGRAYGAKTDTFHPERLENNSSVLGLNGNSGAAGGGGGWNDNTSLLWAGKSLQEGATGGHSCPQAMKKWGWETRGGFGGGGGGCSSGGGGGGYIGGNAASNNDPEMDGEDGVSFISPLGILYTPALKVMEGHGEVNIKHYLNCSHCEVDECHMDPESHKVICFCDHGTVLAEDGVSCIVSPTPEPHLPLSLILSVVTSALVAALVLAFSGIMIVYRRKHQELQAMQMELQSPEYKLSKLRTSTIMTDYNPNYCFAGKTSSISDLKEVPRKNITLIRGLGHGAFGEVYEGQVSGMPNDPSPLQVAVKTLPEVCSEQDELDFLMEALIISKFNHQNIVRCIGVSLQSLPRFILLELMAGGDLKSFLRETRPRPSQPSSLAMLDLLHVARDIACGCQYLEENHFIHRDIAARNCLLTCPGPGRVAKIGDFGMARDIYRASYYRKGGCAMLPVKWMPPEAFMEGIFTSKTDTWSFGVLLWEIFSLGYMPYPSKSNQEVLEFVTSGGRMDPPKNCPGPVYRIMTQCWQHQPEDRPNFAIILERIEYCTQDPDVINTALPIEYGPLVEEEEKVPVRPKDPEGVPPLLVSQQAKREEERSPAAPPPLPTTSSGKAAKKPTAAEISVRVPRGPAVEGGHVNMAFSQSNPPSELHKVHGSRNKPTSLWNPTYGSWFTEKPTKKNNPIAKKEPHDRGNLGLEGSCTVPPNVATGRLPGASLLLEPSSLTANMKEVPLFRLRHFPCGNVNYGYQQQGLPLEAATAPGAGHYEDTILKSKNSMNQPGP

[17] = biological target: ALK tyrosine kinase receptor (Homo sapiens) (UniProt Q9UM73); conditions: at 1 µM
[18] = biological target: Tyrosine-protein kinase ABL2 (Homo sapiens) (UniProt P42684); conditions: at 0.1 µM
Chain of Tyrosine-protein kinase ABL2 (Homo sapiens) (P42684 whole entry): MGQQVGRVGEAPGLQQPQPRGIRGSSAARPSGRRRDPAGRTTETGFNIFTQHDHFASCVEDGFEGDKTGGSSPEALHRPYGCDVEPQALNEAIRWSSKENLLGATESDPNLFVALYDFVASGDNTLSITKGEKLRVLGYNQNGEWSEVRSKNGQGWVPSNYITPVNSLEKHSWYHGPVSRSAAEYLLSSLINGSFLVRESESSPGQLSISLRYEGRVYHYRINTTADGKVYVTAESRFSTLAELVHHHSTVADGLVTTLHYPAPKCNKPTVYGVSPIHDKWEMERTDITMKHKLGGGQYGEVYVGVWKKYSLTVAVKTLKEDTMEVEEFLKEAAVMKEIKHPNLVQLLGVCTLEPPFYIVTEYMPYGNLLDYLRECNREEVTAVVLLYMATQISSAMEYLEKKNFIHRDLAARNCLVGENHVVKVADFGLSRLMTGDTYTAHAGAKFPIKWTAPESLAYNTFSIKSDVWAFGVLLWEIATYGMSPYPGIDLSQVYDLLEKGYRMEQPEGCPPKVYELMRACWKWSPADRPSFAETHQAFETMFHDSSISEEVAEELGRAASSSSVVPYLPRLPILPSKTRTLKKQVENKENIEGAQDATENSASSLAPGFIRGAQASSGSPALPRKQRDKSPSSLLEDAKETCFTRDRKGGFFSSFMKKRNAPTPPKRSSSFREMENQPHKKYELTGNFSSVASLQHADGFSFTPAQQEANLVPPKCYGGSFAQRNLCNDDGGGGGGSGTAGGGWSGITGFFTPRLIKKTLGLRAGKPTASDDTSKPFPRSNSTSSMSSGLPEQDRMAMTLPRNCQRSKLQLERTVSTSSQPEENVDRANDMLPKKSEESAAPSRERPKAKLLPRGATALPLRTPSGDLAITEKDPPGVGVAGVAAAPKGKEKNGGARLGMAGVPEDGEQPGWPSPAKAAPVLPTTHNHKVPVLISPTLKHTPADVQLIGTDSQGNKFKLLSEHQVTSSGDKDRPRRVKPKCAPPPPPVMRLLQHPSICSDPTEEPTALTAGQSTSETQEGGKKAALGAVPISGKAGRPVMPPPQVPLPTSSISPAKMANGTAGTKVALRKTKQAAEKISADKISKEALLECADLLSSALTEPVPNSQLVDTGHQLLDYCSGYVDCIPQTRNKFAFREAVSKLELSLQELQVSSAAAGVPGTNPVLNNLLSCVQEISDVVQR

[19] = biological target: Tyrosine-protein kinase ABL2 (Homo sapiens) (UniProt P42684); conditions: at 1 µM
[20] = biological target: Tyrosine-protein kinase receptor UFO (Homo sapiens) (UniProt P30530); conditions: at 0.1 µM;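 also: values are mean percent inhibition of AXL from the GSK PKIS screen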
Chain of Tyrosine-protein kinase receptor UFO (Homo sapiens) (P30530 whole entry): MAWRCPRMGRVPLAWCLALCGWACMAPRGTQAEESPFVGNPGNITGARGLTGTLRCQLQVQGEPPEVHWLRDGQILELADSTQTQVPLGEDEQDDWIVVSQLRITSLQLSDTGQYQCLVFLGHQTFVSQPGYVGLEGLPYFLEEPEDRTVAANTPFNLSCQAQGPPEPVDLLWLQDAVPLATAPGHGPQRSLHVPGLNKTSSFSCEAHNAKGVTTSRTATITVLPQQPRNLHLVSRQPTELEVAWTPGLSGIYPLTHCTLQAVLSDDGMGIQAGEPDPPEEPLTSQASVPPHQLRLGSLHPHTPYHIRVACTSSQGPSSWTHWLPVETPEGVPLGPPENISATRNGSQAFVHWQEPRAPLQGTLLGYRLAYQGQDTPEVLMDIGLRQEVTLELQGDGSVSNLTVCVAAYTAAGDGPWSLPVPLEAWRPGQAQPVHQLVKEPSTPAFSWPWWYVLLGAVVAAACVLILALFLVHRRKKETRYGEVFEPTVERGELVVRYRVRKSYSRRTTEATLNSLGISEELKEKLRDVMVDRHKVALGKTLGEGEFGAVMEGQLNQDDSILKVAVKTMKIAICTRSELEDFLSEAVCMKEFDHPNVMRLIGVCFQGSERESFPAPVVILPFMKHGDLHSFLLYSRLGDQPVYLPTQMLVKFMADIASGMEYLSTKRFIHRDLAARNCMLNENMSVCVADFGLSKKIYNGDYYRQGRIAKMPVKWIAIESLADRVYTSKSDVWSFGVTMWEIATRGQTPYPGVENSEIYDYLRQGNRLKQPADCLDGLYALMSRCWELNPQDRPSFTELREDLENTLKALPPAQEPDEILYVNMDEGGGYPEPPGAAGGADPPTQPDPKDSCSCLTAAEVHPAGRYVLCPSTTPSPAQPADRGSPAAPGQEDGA

Chain of Serine/threonine-protein kinase PAK 6 (Homo sapiens) (Q9NQU5 whole entry, looked up): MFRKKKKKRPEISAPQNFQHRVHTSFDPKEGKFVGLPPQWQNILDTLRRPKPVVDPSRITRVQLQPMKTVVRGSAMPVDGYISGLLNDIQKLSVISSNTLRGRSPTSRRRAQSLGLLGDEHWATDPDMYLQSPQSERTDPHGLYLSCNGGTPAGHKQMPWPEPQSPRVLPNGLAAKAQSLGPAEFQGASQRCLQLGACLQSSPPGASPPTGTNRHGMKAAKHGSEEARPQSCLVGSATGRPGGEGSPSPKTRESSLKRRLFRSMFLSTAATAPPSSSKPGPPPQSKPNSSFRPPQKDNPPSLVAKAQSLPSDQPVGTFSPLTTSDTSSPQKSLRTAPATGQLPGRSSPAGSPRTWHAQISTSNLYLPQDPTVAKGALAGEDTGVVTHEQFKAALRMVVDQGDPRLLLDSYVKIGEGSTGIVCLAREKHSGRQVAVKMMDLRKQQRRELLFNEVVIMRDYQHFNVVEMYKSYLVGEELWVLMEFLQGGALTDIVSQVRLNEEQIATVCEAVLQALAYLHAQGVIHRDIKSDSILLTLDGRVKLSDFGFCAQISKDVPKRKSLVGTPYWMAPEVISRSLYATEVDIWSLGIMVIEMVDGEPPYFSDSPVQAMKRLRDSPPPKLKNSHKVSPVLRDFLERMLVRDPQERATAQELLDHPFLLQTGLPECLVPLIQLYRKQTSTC

| Structure (SMILES) | inhibition [1] | inhibition [2] | inhibition [3] | inhibition [4] | inhibition [5] | inhibition [6] | inhibition [7] | inhibition [8] | inhibition [9] | inhibition [10] | inhibition [11] | inhibition [12] | inhibition [13] | inhibition [14] | inhibition [15] | inhibition [16] | inhibition [17] | inhibition [18] | inhibition [19] | inhibition [20] |
| --- | --- | --- | --- | --- | --- | --- | --- | --- | --- | --- | --- | --- | --- | --- | --- | --- | --- | --- | --- | --- |
| COc1cccc(Nc2nccc(-c3cnn4ncccc34)n2)c1 | 5.36% | 5.54% | 23.1% | 8.68% | 41.2% | 8.35% | 45% | 9.38% | 46.5% | 3.94% | 30% | 7.39% | 39.2% | 4.97% | 40.9% | 5.36% | 32.3% | 6.41% | 44.2% | -0.07% |
| Fc1ccc(Nc2nccc(-c3c(-c4ccc(C(F)(F)F)cc4)nn4ncccc34)n2)cc1F | 1.02% | 0.93% | 3.19% | 3.64% | 1.04% | 2.73% | 2.45% | 3.28% | -0.3% | 3.85% | 0.93% | 3.58% | 2.19% | 5.29% | 5.12% | 3.18% | 6.53% | 3.43% | 4.03% | -5.49% |
| Nc1nccc(-c2c(-c3ccc(F)cc3)ncn2C2CCNCC2)n1 | -8.13% and -0.6% | -2.24% and 1.83% | -1.66% and 0.75% | -1.77% and 0.86% | 3.78% and 0.72% | -2.76% and 1.38% | 4.44% and 1.12% | -0.74% and -0.69% | 4.57% and 2.57% | -3.43% and 2.15% | 1.38% and 1.78% | -2.62% and 1.74% | 3.43% and 4.65% | -2.44% and 0.45% | 7.89% and 5.4% | -2.83% and 0.4% | -1.85% and 1.82% | -2.01% and -0.73% | 3% and 19.3% | 3.6% and 1.09% |
| O=C1Nc2ccccc2/C1=C1\CCc2cc(O)ccc21 | -3.1% | 1.09% | 9.2% | 5.59% | 15% | 4.89% | 15.4% | 5.53% | 12.8% | 4.27% | 16.2% | 5% | 15.6% | 3.68% | 15% | 5.54% | 25.4% | 2.63% | 9.37% | -8.77% |
| CC1=C(C(=O)Nc2ccc3[nH]nc(C)c3c2)C(c2ccc(C(F)(F)F)cc2)CC(=O)N1 (stereo not given) | 6.01% | 2.57% | 3.48% | 4.06% | 4.03% | 1.49% | 4.65% | 4.49% | 3.3% | 3.82% | 2.86% | 4.61% | 1.36% | 7.68% | 9.26% | 3.26% | 6.8% | 7.56% | 7.08% | -3.17% |
| CS(=O)(=O)CCNCc1ccc(-c2ccc3ncnc(Nc4ccc(OCc5ccccc5)cc4)c3c2)o1 | -0.08% | 2.13% | 3.38% | 4.24% | 5.36% | 2.42% | 4.54% | 3.95% | 5.12% | 1.78% | 4.95% | 2.39% | 4.13% | 5.38% | 5.59% | 2.33% | 2.76% | 2.73% | 4.87% | -3.92% |
| Cc1c2ccc(N(C)c3ccnc(Nc4cccc(S(N)(=O)=O)c4)n3)cc2nn1C | -6.14% | 19.6% | 67.6% | 37.9% | 81.6% | 39.5% | 84.8% | 42.9% | 83.6% | 11.3% | 52.2% | 43.4% | 83.3% | 16.7% | 64.5% | 1.38% | 18.8% | 19.5% | 62.8% | -8.43% |
| CCn1c(-c2nonc2N)nc2cncc(C(=O)NCCNC)c21 | -1.02% | 3.42% | 4.29% | 3.77% | 6.65% | -0.31% | 3.11% | 4.53% | 5.61% | 3.85% | 5.14% | 8.7% | 7.62% | 3.3% | 5.3% | 1.99% | 4.23% | 2.36% | 4.11% | -8.56% |
| Nc1ncnc2occ(-c3ccc(NC(=O)Nc4cc(C(F)(F)F)ccc4F)cc3)c12 | 0.09% and -8.17% | 5.05% and 2.1% | 33.4% and 18.4% | 24.2% and 11.5% | 73.1% and 58.4% | 56.4% and 49.1% | 84.6% and 76.3% | 55.7% and 45.2% | 79.1% and 74% | 53.6% and 39.2% | 91.1% and 85% | 10.7% and 5.56% | 44.9% and 29.1% | 10.9% and 4.97% | 58.9% and 35.7% | 2.84% and -1.14% | 22.8% and 12.6% | 25.2% and 23.9% | 64.2% and 56.4% | -3.96% and -3.19% |
